Measurements published in PubChem BioAssay (NCATS).
Several values for one entry are separate records, joined by “and”; a condition that tells them apart may be missing. Identical values can stand only once. Inconclusive results are not listed. Activity calls are given as the source filed them. The call rests on the fitted dose curve; in most records, active means well fitted inhibition curve with a large enough effect; inconclusive means small, poorly fitted or top-dose-only effect; inactive means flat fitted curve, though single readings scatter.

test system: KB-3-1; test: Cytotoxic Profiling of Annotated Libraries Using Quantitative High-Throughput Screening (AID 1296008); conditions: Five cell lines viability, CellTiter-Glo ATP luminescence, 48-72 h; max response: hits give low values; further: nearly all actives have a fitted effect of over 60% in size
Outline: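 Cytotoxicity was measured as CellTiter-Glo ATP luminescence, read after 10 min at room temperature. Compound treatment of the cells lasted 48 or 72 hr at 37 degrees Celsius in a qHTS format.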
On the % scale 0 is the no-effect control and ±100 the full control effect.

SMILES	max response
CC[C@H]1OC(=O)[C@H](C)[C@@H](O[C@H]2C[C@@](C)(OC)[C@@H](O)[C@H](C)O2)C(C)[C@@H](O[C@@H]2O[C@H](C)C[C@H](N(C)C)[C@@H]2O)[C@](C)(OC)C[C@@H](C)C(=O)[C@H](C)[C@@H](O)[C@]1(C)O (some centres undefined)	-4.62% (inactive)
OCc1ccccc1	7.88% (inactive)
CC(O)CN(C)C (centres undefined)	-6.37% (inactive)
Cc1ncc[nH]1	3.25% (inactive)
CNC(=O)C[C@@H](N)C(=O)N[C@@H](C(=O)N[C@@H]1C(=O)N2[C@@H]1SC(C)(C)[C@@H]2C(=O)O)c1ccc(O)cc1	-18.5% (inactive)
OCCN1CCN(CC/C=C2/c3ccccc3Sc3ccc(Cl)cc32)CC1	6.68% (inactive)
COC(=O)[C@@H](N)CS	-3.99% (inactive)
Cc1cc(C(=O)NCCc2ccc(S(=O)(=O)NC(=O)NN3CCCCCC3)cc2)no1	8.89% (inactive)
O=P(O)(O)OP(=O)(O)O	-8.71% (inactive)
Cc1cc2nc3c(=O)[nH]c(=O)nc-3n(C[C@H](O)[C@H](O)[C@H](O)COP(=O)(O)OP(=O)(O)OC[C@H]3O[C@@H](n4cnc5c(N)ncnc54)[C@H](O)[C@@H]3O)c2cc1C	-11% (inactive)
CC(CN1c2ccccc2Sc2cccnc21)N(C)C (centres undefined)	-2.53% (inactive)
O=C[C@H](O)[C@@H](O)[C@@H](O)[C@H](O)CO	-13.6% (inactive)
C=CCN1CCCC1CNC(=O)c1cc(S(N)(=O)=O)cc(OC)c1OC (centres undefined)	5.61% (inactive)
CC[C@@H](C(=O)[C@@H](C)[C@@H](O)[C@H](C)[C@@H]1O[C@@H]([C@@H](CC)C(=O)O)CC[C@@H]1C)[C@H]1O[C@]2(C=C[C@@H](O)[C@]3(CC[C@@](C)([C@H]4CC[C@](O)(CC)[C@H](C)O4)O3)O2)[C@H](C)C[C@@H]1C	-24.3% (inactive)
C[C@@H]1C/C=C/C=C/C=C/C=C/[C@H](O[C@@H]2O[C@H](C)[C@@H](O)[C@H](N)[C@@H]2O)C[C@@H]2O[C@](O)(C[C@@H](O)C[C@H]3O[C@@H]3/C=C/C(=O)O1)C[C@H](O)[C@H]2C(=O)O	3.94% (inactive)
COc1cc(S(C)=O)ccc1-c1nc2ncccc2[nH]1 (centres undefined)	26.5% (inactive)
Cc1ncc(COP(=O)(O)O)c(CN)c1O	-6.16% (inactive)
CC1(O)CCC(C(C)(C)O)CC1 (centres undefined)	-9.81% (inactive)
N=C(N)c1ccc(/C=C/c2ccc(C(=N)N)cc2O)cc1	-19% (inactive)
CCCCO	-19.5% (inactive)
CCN(CC)CCOC[C@H]1O[C@@H](O)[C@H](OCCN(CC)CC)[C@@H](O)[C@@H]1O	8.48% (inactive)
O=C(O)CN(CC(=O)O)CC1=CC2C(=CC1=O)Oc1cc(O)c(CN(CC(=O)O)CC(=O)O)cc1C21OC(=O)c2ccccc21 (centres undefined)	-3.16% (inactive)
CO/N=C(/C(=O)N[C@@H]1C(=O)N2C(C(=O)O)=C(COC(N)=O)CS[C@H]12)c1ccco1	-4.54% (inactive) and -18.4% (inactive)
[O-][N+](=Nc1ccccc1)c1ccccc1	-7.74% (inactive)
